In the supplement of paper PMC6555819:

Columns and labels:
Assay in all cases: PBM binding z-score (relative to random genomic background probes); higher = stronger binding; sequences stand for … in GC…GCGATTGACAGCGTAGAATGAAGG
[1] = test system: FXR:RXRa (NR concentration 270 nM, RXRa partner concentration 90 nM)
Summary of the method: (§1)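 On custom Agilent 4×180K arrays, double-stranded probes with 34-nt variable regions carried direct-repeat seeds, single-nucleotide variants, half-site ablations or random human genomic background. Ligand-free nuclear receptor dimers were applied for 1 h, and binding was read with antibodies against each partner (one per run). Binding z-scores come from regression-normalized fluorescence, with the random background probes as reference.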

[2] = test system: LXRa:RXRa (NR concentration 270 nM, RXRa partner concentration 90 nM)
Summary of the method: as §1

[3] = test system: LXRa homodimer (NR concentration 270 nM)
Summary of the method: as §1

[4] = test system: LXRb:RXRa (NR concentration 270 nM, RXRa partner concentration 90 nM)
Summary of the method: as §1

[5] = test system: PPARa:RXRa (NR concentration 270 nM, RXRa partner concentration 90 nM)
Summary of the method: as §1

[6] = test system: PPARg:RXRa (NR concentration 180 nM, RXRa partner concentration 90 nM)
Summary of the method: as §1

[7] = test system: PPARg:RXRa 270nM:90nM, anti-RXR (NR concentration 270 nM, RXRa partner concentration 90 nM)
Summary of the method: as §1

[8] = test system: PPARg:RXRa 30nM:10nM, anti-RXR (NR concentration 30 nM, RXRa partner concentration 10 nM)
Summary of the method: as §1

[9] = test system: PPARg:RXRa 90nM:30nM, anti-RXR (NR concentration 90 nM, RXRa partner concentration 30 nM)
Summary of the method: as §1

[10] = test system: PPARg:RXRa DBDmut IVT, anti-RXR (DBD mutation: RXRa K156A/R161A, NR concentration 270 nM, RXRa partner concentration 90 nM)
Summary of the method: as §1

[11] = test system: PPARg:RXRa IVT, anti-PPARg (NR concentration 270 nM, RXRa partner concentration 90 nM)
Summary of the method: as §1

[12] = test system: PPARg homodimer (NR concentration 180 nM)
Summary of the method: as §1

[13] = test system: PXR:RXRa (NR concentration 270 nM, RXRa partner concentration 90 nM)
Summary of the method: as §1

[14] = test system: PXR homodimer (NR concentration 270 nM)
Summary of the method: as §1

[15] = test system: RARa:RXR (NR concentration 270 nM, RXRa partner concentration 90 nM)
Summary of the method: as §1

[16] = test system: RARa homodimer (NR concentration 270 nM)
Summary of the method: as §1

[17] = test system: RARb:RXRa (NR concentration 270 nM, RXRa partner concentration 90 nM)
Summary of the method: as §1

Row | Sequence | PBM binding z-score [1] | PBM binding z-score [2] | PBM binding z-score [3] | PBM binding z-score [4] | PBM binding z-score [5] | PBM binding z-score [6] | PBM binding z-score [7] | PBM binding z-score [8] | PBM binding z-score [9] | PBM binding z-score [10] | PBM binding z-score [11] | PBM binding z-score [12] | PBM binding z-score [13] | PBM binding z-score [14] | PBM binding z-score [15] | PBM binding z-score [16] | PBM binding z-score [17]
1 | CCGAGTATGTTACGAGGGGGCATTCAGTGCGAAT | 1.03 | 4.44 | 0.955 | 3.9 | 2.28 | 0.244 | 1.45 | 0.332 | 1.29 | 1.52 | 1.95 | 1.3 | 3.07 | 4.74 | 2.27 | 0.735 | 1.15
2 | TCGAGTAGGTTACGGGGGCATTCATGGATGAAGA | 2.37 | 2.82 | 0.637 | 4.75 | 4.29 | 6.11 | 5.78 | 3.34 | 4.94 | 5.12 | 5.88 | 1.86 | 3.32 | 1.27 | 2.88 | 0.144 | 2.51
3 | CCGAGTAGGTTACGAGGGAGCATTCAGTGCGAAT | -0.0908 | 3.55 | -0.145 | 1.05 | 1.52 | 1.15 | 1.55 | 0.0513 | 0.563 | 4.73 | 3.51 | 0.106 | 0.602 | 0.000491 | 0.506 | -0.145 | 0.887
4 | CCGAGTAGTTTACGAGGGGGCATTCAGTGCGAAT | 1.62 | 4.8 | 0.906 | 4.15 | 2.17 | -0.276 | 1.08 | 0.469 | 1.59 | 1.32 | 0.828 | 0.86 | 3.29 | 4.22 | 2.06 | 0.00505 | 1.4
5 | TCTAGTAGGTTACGGGGGCATTCAGGGATGAAGA | 3.33 | 3.71 | 1.27 | 5.76 | 4.95 | 8 | 6.8 | 5.71 | 6.87 | 6.73 | 7 | 2.93 | 3.79 | 2.71 | 3.63 | 1.37 | 3.21
6 | CTATGTAGGTTAAGGGGGTCATTCCGTTTGAAAG | 4.77 | 5.26 | 3.1 | 6.22 | 6.1 | 8.1 | 7.77 | 5.98 | 7.6 | 7.72 | 7.69 | 3.57 | 5.52 | 4.83 | 5.89 | 1.49 | 3.33
7 | CTATGTAGGTTAAGGGTGTCATTCAGTTTGAAAG | 0.954 | 1.2 | 0.0163 | 1.33 | 4.61 | 8.17 | 7.44 | 6.35 | 8.04 | 7.72 | 7.59 | 1.32 | 1.38 | 0.641 | 1.5 | 0.262 | 1.56
8 | TCGAGTAGGTTACGGGGGGATTCAGGGATGAAGA | 2.95 | 2.87 | 1.21 | 5.21 | 3.11 | 5.11 | 4.06 | 3.29 | 4.14 | 4.94 | 5.45 | 3.89 | 3.86 | 2.74 | 3.13 | 2.04 | 2.8
9 | CCGAGTAGGTTAAGAGGGGGCATTCAGTGCGAAT | 3.24 | 6.72 | 1.5 | 5.79 | 3.21 | 1.93 | 3.19 | 0.978 | 2.43 | 4.47 | 4.75 | 2.41 | 4.95 | 6.8 | 2.7 | 1.37 | 2.28
10 | CCGAGTAGCTTACGAGGGGGCATTCAGTGCGAAT | 0.729 | 1.73 | 0.701 | 3.62 | 1.77 | -0.443 | 0.5 | -0.877 | -0.359 | 0.648 | 0.528 | 0.745 | 2.64 | 5.04 | 1.67 | -0.103 | 0.8
11 | CTATGTTGGTTAAGGGGGTCATTCAGTTTGAAAG | 4.6 | 4.68 | 3.82 | 6.28 | 5.26 | 4.14 | 5.2 | 2.97 | 4.57 | 3.11 | 5.29 | 4.17 | 5.75 | 10.8 | 5.62 | 4.36 | 3.51
12 | CCGAGTAGGTTACGAGGTGGCATTCAGTGCGAAT | 0.103 | 2.1 | -0.445 | 0.601 | 1.61 | 1.79 | 2.03 | 0.157 | 1.16 | 4.75 | 3.92 | 0.24 | 0.618 | -0.0659 | 0.472 | -0.0316 | 1.03
13 | CAATGTAGGTTAAGGGGGTCATTCAGTTTGAAAG | 3.39 | 5.38 | 3.82 | 6.46 | 6.05 | 8.91 | 8.13 | 6.58 | 8.44 | 7.92 | 7.9 | 7.74 | 6.21 | 13.1 | 6.32 | 4.17 | 3.72
14 | CTATGTAGGTTAAGGGGGTCATTCTGTTTGAAAG | 4.82 | 4.99 | 2.88 | 6.33 | 5.95 | 8.35 | 7.68 | 6 | 7.63 | 6.99 | 7.55 | 3.03 | 5.44 | 3.94 | 5.46 | 1.35 | 3.47
15 | TCGAGTAGGTTACGGGGGCATTTAGGGATGAAGA | 3.13 | 3 | 0.674 | 5.04 | 4.52 | 6.04 | 5.65 | 2.96 | 4.66 | 5.1 | 5.8 | 1.44 | 3.25 | 1.54 | 3.29 | 0.213 | 2.56
16 | CTATGTAGGTTAAGGGGGTAATTCAGTTTGAAAG | 1.45 | 2.81 | 0.813 | 4.23 | 4.84 | 7.58 | 6.9 | 5.33 | 6.78 | 7.52 | 7.27 | 2.67 | 2.99 | 1.83 | 2.31 | 1.28 | 2.32
